Screening results from PubChem.
Many of the other results were omitted from the sample, so hits are more common in it than they were.
ROC1-CUL1 inh: inhibitors of human ROC1-CUL1 ubiquitin ligase activity. P62877+Q13616. in vitro K48 di-Ub FRET, acceptor:donor ratio, 45 min. inhibition, % at 10 µM. actives 0.6% (n = 140,000); in the data active = inhibition above about 25%
The depositor's hits bear a star.

SMILES	ROC1-CUL1 inh
COC1=CC(=NC#N)C(Br)=CC1=NC#N	104*
Nc1nc(N)c2c(F)cccc2n1	13
COc1ccccc1CSc1nc2n(n1)C(c1ccccc1)C(C(=O)Nc1ccc(C)cc1)C(C)=N2 (stereo not given)	1
Cc1ccc(OCCCCCN2CCNCC2)cc1	0
C=C(C)COc1ccc(/C=C2\N=C(c3ccc(OC)cc3)OC2=O)cc1OC	3
Cc1ccc(C)c(/C=C2\C(=O)ON=C2c2ccccc2)c1	-1
COc1cccc(C(=O)N2CCN(C(=O)c3cc(OC)c(OC)c(OC)c3)CC2)c1	4
Fc1ccc(-c2nn3c(-c4ccco4)nnc3s2)cc1	0
Cc1cccc(OCCCOc2ccccc2/C=C2\C(=O)NN(c3ccccc3)C2=O)c1	32*
Cc1cc(C=C2C(=O)c3ccccc3C2=O)ccc1N1CCCC1	11
C[n+]1c2cc3ccccc3cc2n2nc3c(cc21)c1cccc2cccc3c21	97*
CC1(C)OC(=O)C(C=NCc2ccccc2)C(=O)O1	-1
CC1=NN(c2ccc(F)cc2)C(=O)C1C=Nc1cccc2ccccc12 (stereo not given)	-8
CC(=O)c1c(C)sc2c1ccc1ccccc12	1
COc1cccc(C(=O)Oc2cc(C)c(Cl)cc2C(C)C)c1	-6
Fc1ccc(-n2nnnc2-c2c[nH]c3ccc(F)cc23)cc1	7
O=C(Nc1ccc(-c2cscn2)cc1)C1CCCN(C(=O)Cn2cccn2)C1 (stereo not given)	-9
O=C(c1cnsn1)N1CCCC(N2CCN(c3cccc(C(F)(F)F)c3)CC2)C1 (stereo not given)	5
COc1cc(/C=C2\C(=O)NN(c3ccccc3)C2=O)ccc1OCc1ccccc1	14
O=C(O)c1cc2ccoc2cc(C(=O)O)c1=O	100*
COc1cc(C2C3=C(CC(C)(C)CC3=O)N(c3ncn[nH]3)C(=N)C2C#N)ccc1OCc1ccccc1 (stereo not given)	32*
COc1cc(/C=C2\C(=O)NC(=S)N(c3ccccc3F)C2=O)c(Br)cc1O	11
CCCSc1nnc(-c2ccc(Cl)cc2)n1CC(C)C	-3
Cc1ccc(/C=C2\N=C(c3ccc(C)cc3)OC2=O)cc1	-7
COc1cc(/C=C2\C(=O)N(c3cccc(F)c3)N=C2C)ccc1O	0
SMILES	ROC1-CUL1 inh
CC(C)c1ccc(N2C(=O)/C(=C/c3ccc(O)cc3)C(=O)NC2=S)cc1	0
O=C1NC(=S)N(c2ccccc2)C(=O)/C1=C/c1cc(Br)ccc1O	2
CC1=NOC(=O)/C1=C\c1ccc(N(C)C)cc1	1
O=S(=O)(Cc1ccccc1F)Nc1ccccc1	15
Cc1ccc(N2C(=O)/C(=C/c3cccn3-c3ccc(N(C)C)cc3)C(=O)NC2=S)cc1C	35*
c1cnc(-c2nnc3n2CCCN3)cn1	-8
O=C1C(C=NC2CCCCC2)C(c2ccccc2)=NN1c1nc2ccccc2s1 (stereo not given)	3
Cc1ccc([C@H]2Nc3ccc(S(=O)(=O)Nc4cccc(Cl)c4C)cc3[C@H]3C=CC[C@H]32)cc1	3
Cc1ccc(C2=CSC3=NN=C(c4ccccc4)C(c4ccccc4)N23)cc1 (stereo not given)	2
O=C(CSc1nnc(Cc2ccccc2)o1)Nc1ccc(Cl)c(Cl)c1	92*
O=C(/C=C/c1ccco1)NCC12CC3CC(C1)CC(CNC(=O)/C=C/c1ccco1)(C3)C2	103*
COc1ccccc1CNc1c(F)c(F)c2nc3snc(C)c3cc2c1F	87*
Cc1ccc(S(=O)(=O)Nc2nc3cc(Cl)c(Cl)cc3[nH]2)cc1	-6
C=CCc1c(C)nc(-c2ccccc2)nc1N/N=C/c1ccc(Br)cc1	1
COc1ccc(S(=O)(=O)Nc2cccc(C3OCCCO3)c2)cc1OC	-7
C=CCn1c(SCC(=O)Nc2sc3c(c2C(=O)OC)CCCC3)nc2scc(-c3ccc(C)cc3)c2c1=O	2
CN(C)S(=O)(=O)NCC1CCCN(Cc2ccc3c(c2)OCCO3)C1 (stereo not given)	1
O=C1Nc2ccccc2/C1=C/c1ccc(-c2cccc(C(=O)O)c2)o1	16
O=c1c(SCc2ccco2)c(SCc2ccco2)cnn1-c1ccccc1	31*
CC1=C(C#N)C(=O)N(CCO)C(=O)/C1=C\c1ccc(-c2ccccc2)o1	-12
CC1(C)CNC(=O)C=C(c2ccccc2)C1	-1
COc1ccc(CCNS(=O)(=O)c2c(C)c(C)cc(C)c2C)cc1OC	1
Cn1c(=O)c2c(nc3n(-c4cccc(Cl)c4)c(-c4ccc(Cl)cc4)cn23)n(C)c1=O	-8
Cc1ccc(C)c(CN2C[C@H](O)[C@@H](N3CCOCC3)C2)c1	1
CCOC(=O)c1cccc(NC(=O)c2ccccc2F)c1	0
SMILES	ROC1-CUL1 inh
N#CC1=C(c2ccccc2)CC(C(F)(F)F)=NC1=S	6
CCOc1cc(-c2ccc(O)c(O)c2)cc(=Nc2ccc(Br)cc2)c2c(C)oc(C)c12	50*
CC(C)(CC(=O)Nc1scc(-c2cccs2)c1C(=O)O)CC(=O)Nc1scc(-c2cccs2)c1C(=O)O	-3
Cc1ccnc(N2CCC(C3CCN(Cc4cccnc4)CC3)C2)c1 (stereo not given)	8
CN1CC=C2C(C#N)C(=N)C(C#N)(C#N)[C@H](c3ccccc3F)[C@H]2C1 (stereo not given in full)	2
Cc1ccc(OC2CCN(Cc3ccncc3)CC2)c(C(=O)NCc2ccco2)c1	-4
CCc1c(OC(C)=O)c2ccccc2n(C)c1=O	8
O=C(O)c1cc(S(=O)(=O)N2CCCC2)cs1	15
O=C1NC(=S)N(c2ccc(Cl)cc2)C(=O)/C1=C\c1ccc(-c2cccc(C(=O)O)c2)o1	100*
CC(=O)N=C1C(=O)c2ccccc2C(=O)C1N1CCN(c2ccc(F)cc2)CC1 (stereo not given)	14
COc1ccc(S(=O)(=O)Nc2ccc(O)c3ccccc23)cc1	-6
COc1cc(/C=C/C(=O)c2ccc(I)cc2)cc(OC)c1OC	1
CSc1nnc2c(n1)OC(c1cccc(Oc3ccccc3)c1)N(C(C)=O)c1ccccc1-2 (stereo not given)	-2
COCc1nc2cc(NC(=O)Cc3ccccc3)cc(C(=O)N(C)CCn3nc(C)cc3C)c2n1C	-8
COc1cccc2c1OCC(NCCOC(C)C)C2 (stereo not given)	-2
CN1CCN(c2nc3scc(-c4ccccc4)c3c(=O)[nH]2)CC1	2
CCN=C1CC=C(Br)C=C(C(=O)/C=C/c2ccc(Br)cc2)C1=O	94*
CC(=O)Nc1sc2c(c1C(c1cccc(Br)c1)N1CCOCC1)CCCC2 (stereo not given)	13
N#Cc1c(-c2ccccc2)cc(-c2ccccc2)nc1SCCN1CCOCC1	100*
C=CCOc1c(Br)cc(CNC(C)(C)C)cc1OCC	66*
CCn1ccnc1CN1CCC(n2nccc2NC(=O)Cc2ccccc2)CC1	-7
COc1ccc(CNC(=O)c2ccccc2Cl)cc1	-1
O=C1c2ccccc2COC12OCc1ccccc12 (stereo not given)	-8
O=C1/C(=C\c2cccs2)C(c2ccccc2)=NN1c1ccc(Cl)c(Cl)c1	-5
CSc1nnc(-c2ccccc2N=CC2C(=O)N(c3ccccc3)N=C2C)c(=O)[nH]1 (stereo not given)	2
N#CC1=c2s/c(=C\c3ccc(-c4ccccc4)o3)c(=O)n2C(=N)C(C#N)C1c1ccc(-c2ccccc2)o1 (stereo not given)	56*
CN1CC2C(C1)C1CCC2C1OC(=O)c1ccccc1 (stereo not given)	-3
c1ccc(OCCn2c(CN3CCCCC3)nc3ccccc32)cc1	10
N#CC1=C(C(F)(F)F)CC(c2ccco2)=NC1=S	91*
Nc1ccccc1C(=O)Nc1cccc(Cl)c1	10
